Source: PubChem BioAssay (NCATS)
Records with an inconclusive call do not appear. Entries that show only a call come without a potency. A number with no mark means an inactive call. Active and inactive are the calls of the source. Calls follow the shape of the dose curve; as a rule, active = well fitted inhibition curve with a large enough effect in the repeat runs; inconclusive = weak or mixed curves; inactive = no such curve, though single readings can be large or run the other way.

molecular target: Cytochrome P450 2C9 (Homo sapiens) (UniProt P11712); assay: Cytochrome P450 family 2 subfamily C member 9 (CYP2C9) small molecule antagonists: luciferase biochemical (cell-free) qHTS assay (AID 1645842); settings: P450-Glo CYP2C9 enzyme assay, luciferin luminescence; series mostly up to 57.4 µM; also: nearly all actives have a fitted effect of over 55% in size
Sequence (P11712 whole entry, looked up): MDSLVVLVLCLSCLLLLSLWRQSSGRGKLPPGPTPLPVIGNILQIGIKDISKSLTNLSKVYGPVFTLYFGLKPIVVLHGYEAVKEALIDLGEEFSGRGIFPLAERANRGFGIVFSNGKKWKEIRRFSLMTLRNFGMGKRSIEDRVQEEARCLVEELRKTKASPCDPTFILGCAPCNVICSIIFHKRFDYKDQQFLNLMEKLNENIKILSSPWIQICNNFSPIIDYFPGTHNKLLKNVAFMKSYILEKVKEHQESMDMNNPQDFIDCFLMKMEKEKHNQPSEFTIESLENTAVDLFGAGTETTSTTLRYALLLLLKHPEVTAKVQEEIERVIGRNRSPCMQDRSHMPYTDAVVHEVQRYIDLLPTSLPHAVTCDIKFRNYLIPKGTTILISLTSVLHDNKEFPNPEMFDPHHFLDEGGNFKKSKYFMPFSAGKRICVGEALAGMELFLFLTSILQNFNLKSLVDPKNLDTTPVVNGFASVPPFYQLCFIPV
Experimental: National Center for Advancing Translational Sciences [NCATS] Assay Overview: Cytochrome P450 (CYP) enzymes are membrane-bound hemeproteins that play a key role in metabolism of drugs and xenobiotics. Assaying the effect of chemicals on CYP isozymes is useful to minimize the adverse drug reactions and toxicities in drug development process. Chemical compounds were tested for their effect on CYP enzyme activities by using P450-Glo (TM) screening systems (Promega Corporation, Madison, WI). These systems provide a luminescent method containing proluciferin substrates and are converted to luciferin products by CYP isozymes. The luciferin products formed are detected with a luciferin detection reagent, and the amount of light produced is proportional to CYP activity. P450-Glo (TM) CYP2C9 screening system (Catalog. No. V9790) was used to detect the compounds that interfere in CYP2C9 activity.
Assay Protocol Summary: Two ul of enzyme-substrate mix supplemented with 0.4% Bovine Serum Albumin was dispensed into medium binding white/solid 1536-well plates (Greiner Bio-One North America Inc., Monroe, NC) using a Flying Reagent Dispenser (FRD, Aurora Discovery, San Diego, CA). […] The assay plates were incubated at room temperature for 10 min. Then 2 ul of NADPH regeneration solution was added to each well of the assay plates using an FRD and incubated at 37C for 1 h. The reaction was stopped by adding 4 ul of detection reagent using an FRD and after 20 min incubation at room temperature, the luminescence signal was measured using a ViewLux plate reader (Perkin Elmer, Shelton, CT). Data were expressed as relative luminescence units.
Potency is read from the fitted curve at half-maximal effect.

Structure (SMILES) | Potency | activity change, negative = inhibition
CC(C)NCC(O)c1cc(O)cc(O)c1 (stereo not given) | inactive | –
O=c1[nH]c(=O)n([C@H]2C[C@H](O)[C@@H](CO)O2)cc1Br | inactive | –
CN(C)CC/C=C1\c2ccccc2COc2ccccc21 | inactive | –
CCCNC(C)C(=O)Nc1ccccc1C (stereo not given) | inactive | –
Cc1cccc(C)c1NC(=O)C(C)N (stereo not given) | inactive | –
COc1ccc2c(c1OC)C(=O)O[C@@H]2[C@H]1c2c(cc3c(c2OC)OCO3)CCN1C | 0.11 µM (active) | –
CCCCNc1c(C(=O)OCC)c(C)nc2c1cnn2CC | 17.4 µM (active) | –
Nc1ncn([C@@H]2O[C@H](CO)[C@@H](O)[C@H]2O)c(=O)n1 | inactive | –
Cc1nc2c([nH]1)c(=O)n(C)c(=O)n2Cc1ccco1 | inactive | –
CNCCCN1c2ccccc2CCc2ccccc21 | inactive | –
COCC(=O)O[C@]1(CCN(C)CCCc2nc3ccccc3[nH]2)CCc2cc(F)ccc2[C@@H]1C(C)C | inactive | –
CC(C(=O)O)c1ccc(CC2CCCC2=O)cc1 (stereo not given) | inactive | –
Nc1c2c(nc3ccccc13)CCCC2O (stereo not given) | inactive | –
FC(F)(F)c1ccccc1-n1ccnc1 | 13.8 µM (active) | –
Cc1nc2ccccn2c(=O)c1CCN1CCC(C(=O)c2ccc(F)cc2)CC1 | inactive | –
NC(=O)c1ncn([C@@H]2O[C@H](CO)[C@@H](O)[C@H]2O)c1O | inactive | –
C[C@H](CS)C(=O)N1CCC[C@H]1C(=O)O | inactive | –
O=C(O)CN(CCOCCOCCN(CC(=O)O)CC(=O)O)CC(=O)O | – | 9.82% [at 0.91 µM]
CC(C)(C)NCC(O)c1cc(O)cc(O)c1 (stereo not given) | inactive | –
NC/C=C/C(=O)O | inactive | –

Structure (SMILES) | Potency | activity change, negative = inhibition
CCN1CCc2nc(N)oc2CC1 | inactive | –
CCN(CC)CCNC(=O)c1cc(S(C)(=O)=O)ccc1OC | inactive | –
NCCCNCCSP(=O)(O)O | – | 13.8% [at 11.5 µM]
CNCCC(Oc1ccccc1OC)c1ccccc1 (stereo not given) | inactive | –
CN(C)C(=O)Oc1cccc([N+](C)(C)C)c1 | inactive | –
CCCN1C[C@H](CSC)C[C@@H]2c3cccc4[nH]cc(c34)C[C@H]21 | inactive | –
Cc1ccc(/C(=C\CN2CCCC2)c2ccccn2)cc1 | inactive | –
CN(C)C/C=C(/c1ccc(Br)cc1)c1cccnc1 | inactive | –
Cc1nnc(SCC2=C(C(=O)O)N3C(=O)[C@@H](NC(=O)Cn4cnnn4)[C@H]3SC2)s1 | inactive | –
NC(=Nc1ccccc1)Nc1ccccc1 | inactive | –
CCOC(=O)c1cnc2c(cnn2CC)c1NN=C(C)C | 13.8 µM (active) | –
C#CCN(C)CCCOc1ccc(Cl)cc1Cl | 30.9 µM (active) | –
Brc1c(NC2=NCCN2)ccc2nccnc12 | inactive | –
CCCOc1ccccc1-c1nc2n[nH]nc2c(=O)[nH]1 | inactive | –
C[N+](C)(C)CCOC(=O)CCC(=O)OCC[N+](C)(C)C | inactive | –
CN1CCN(C2=Nc3ccccc3Oc3ccc(Cl)cc32)CC1 | inactive | –
CN(C)CCN(Cc1cccs1)c1ccccn1 | inactive | –
NC1=NCC2c3ccccc3Cc3ccccc3N12 (stereo not given) | inactive | –
CCN(CC)CCNC(=O)c1ccc(NC(C)=O)cc1 | inactive | –
C=CCc1ccccc1OCC(O)CNC(C)C (stereo not given) | inactive | –
